Laboratory results taken from PubChem BioAssay AID372 (MTDP, 2006).
Hit rate of the full screen: of about 100,000 compounds, about 770 (0.77%) were called active. The list comes from a sample in which actives are over-represented; it also holds similar structures and randomly drawn compounds. Values without a mark were called inactive. No stated cut-off is given here; in the data, active means inhibition above about 50%; inactive means the rest.

These molecules were tested against Gag-Pol polyprotein (Human immunodeficiency virus type 1 group M subtype B (isolate HXB2)) (UniProt P04585) (assay: RNase H inhibition, HIV 1 Gag Pol polyprotein, FRET biochemical assay, screening (AID 372)). Conditions: HIV-1 RT RNase H, FRET RNA/DNA substrate fluorescence; at 10 µM; active compounds read high.

Row | SMILES | inhibition
1 | COc1ccc(-c2cc(-c3ccc(OC)cc3)c(C#N)c(SCC(=O)c3ccc(C)cc3)n2)cc1 | 17%
2 | S=C(Nc1ccccc1)N1CCN(C(=S)Nc2ccccc2)CC1 | 9%
3 | CC1=C(C(=O)OCCc2ccccc2)C(c2ccc(O)cc2)C2=C(CCCC2=O)N1 (stereo not drawn) | 2%
4 | O=C(O)C1Nc2c(I)cccc2C2C=CCC12 (stereo not drawn) | 30%
5 | Cc1cccc2c1[nH]c1nc(N/N=C\c3ccc(O)c(O)c3)nnc12 | 54% (active)
6 | O=C1NC(=Nc2cccc(Cl)c2Cl)S/C1=C\c1ccc(F)cc1 | 22%
7 | COc1ccc(C(=O)NC(=S)Nc2ccc3oc(-c4ccc(Cl)cc4)nc3c2)cc1[N+](=O)[O-] | 44%
8 | CCOC(=O)C1=C(C)N=c2s/c(=C\c3ccc(-c4ccc(OC)cc4[N+](=O)[O-])o3)c(=O)n2C1c1ccc(C)cc1 (stereo not drawn) | 44%
9 | O=C1NN(c2ccc(Cl)cc2)C(=O)/C1=C\c1ccc(O)c(O)c1 | 57% (active)
10 | CCOC(=O)/C=C/COc1ccc2oc(-c3ccccc3)c(C(=O)OCC)c2c1 | 10%
11 | Cc1cc(C)c2oc(-c3ccc(C)c(NC(=O)COc4ccccc4C)c3)nc2c1 | 55% (active)
12 | CCc1c(C)c(C#N)c2nc3ccccc3n2c1Nc1ccc(N(CC)CC)cc1 | 30%
13 | CCOc1ccc(N(CC(=O)NCCSCc2ccccc2)S(=O)(=O)c2ccccc2)cc1 | 10%
14 | O=c1cc2oc3cc(O)c(O)cc3c(-c3ccccc3[N+](=O)[O-])c-2cc1O | 69% (active)
15 | COc1cc(NC(=O)c2cc(Cl)ccc2OC)ccc1NC(=O)c1cc2ccccc2o1 | 55% (active)
16 | O=C(Nc1ccc2oc(-c3ccc(F)cc3)nc2c1)c1ccc(Cl)c([N+](=O)[O-])c1 | 11%
17 | Cc1ccc2oc(-c3ccc(NC(=O)COc4ccc(Br)cc4)cc3)nc2c1 | 59% (active)
18 | O=C(COc1ccc(Cl)cc1Cl)Nc1ccc(-c2ccccc2)cc1 | 7%
19 | COc1ccc(N2C(=O)C(=O)/C(=C(\O)c3ccc([N+](=O)[O-])cc3)C2c2ccc(Br)cc2)cc1 (stereo not drawn) | 4%
20 | CCOc1ccc(OCCOCCOc2ccccc2Cl)cc1 | 8%
21 | N#C/C(=C\c1ccc(Sc2ccccc2)o1)c1ccccc1 | 52% (active)
22 | Cc1cc(C)c(C=Nc2cc([N+](=O)[O-])ccc2C)c(C)c1 | 11%
23 | COc1cc(-c2nc3sc4c(c3c(=O)[nH]2)CCCC4)ccc1OCC(=O)O | 5%
24 | COc1ccc(/C=C2/SC(=O)N(CC(=O)Nc3ccc(C)c(C)c3)C2=O)cc1OC | 22%
25 | CCOC(=O)c1[nH]c(C)c(C(=O)N/N=C/c2ccc(-c3ccc(Cl)cc3)o2)c1C | 18%

Row | SMILES | inhibition
26 | CCOc1ccccc1NC(=O)CN(c1ccc(C)c(Cl)c1)S(C)(=O)=O | 8%
27 | Cc1cc(C=C2C(=O)NC(=S)NC2=O)c(C)n1-c1ccc(Cl)c(Cl)c1 | 55% (active)
28 | Cc1ccc(-n2nc3cc(C)c(NC(=O)c4ccc([N+](=O)[O-])cc4Cl)cc3n2)cc1 | 0%
29 | O=C(O)C1CCC(c2ccccc2)CC1 (stereo not drawn) | 4%
30 | COc1ccc(C2CC(c3ccc(Cl)cc3)=NN2c2nc(-c3ccc(C)cc3)cs2)cc1OC (stereo not drawn) | 3%
31 | CCOC(=O)c1c(NC(=O)c2ccc3c(c2)OCCO3)sc2c1CCCC2 | 5%
32 | COc1ccc(CNC(=O)C(=O)Nc2ccccc2F)cc1 | 15%
33 | O=[N+]([O-])c1ccc(C=Nn2c(-c3ccc(Cl)cc3Cl)n[nH]c2=S)cc1 | 51% (active)
34 | CCCC(=O)Nc1sc(C(=O)N(CC)CC)c(C)c1C(=O)OC | 24%
35 | CCN(CC)CCOc1c(C)cc(C)cc1Cl | 52% (active)
36 | CSc1nc(-c2ccccc2)c(C#N)c(=O)n1C | 15%
37 | COc1cc(/C=N/N2C(=O)C3C4C=CC(C4)C3C2=O)cc(I)c1OC (stereo not drawn) | 0%
38 | CCC(C)c1ccc(NC(=S)NC(=O)c2ccc(OC)c(Br)c2)cc1 (stereo not drawn) | 9%
39 | COc1cc(/C=C2\SC(=S)N(CCCCCCCCCCC(=O)O)C2=O)ccc1O | 23%
40 | CCOc1cc(C(=S)N2CCC(C)CC2)ccc1O | 50% (active)
41 | Cc1cc(=O)oc2c(C)c3occ(-c4ccccc4)c3cc12 | 31%
42 | Cc1cccc(N2C(=O)/C(=C/c3cccn3-c3ccccc3)C(=O)NC2=S)c1C | 30%
43 | O=C1NC(=O)N(c2ccc3c(c2)OCO3)C(=O)/C1=C/c1ccc(-c2cccc(Cl)c2)o1 | 53% (active)
44 | O=C(c1ccccc1)N1N=C(c2ccccc2)CC1(O)C(F)(F)F (stereo not drawn) | 9%
45 | COCCCNC(=O)COc1ccc(Cl)cc1C | 10%
46 | Cc1cc2nc3s/c(=C/c4ccc(F)cc4)c(=O)n3c2cc1C | 1%
47 | COc1ccc(C(N)=CC(=O)C(C)(C)C)cc1 | 7%
48 | CC1=C(C#N)C(c2cccc(F)c2)C2=C(CC(c3ccccc3)CC2=O)N1 (stereo not drawn) | 11%
49 | Cc1nc2sccn2c1-c1csc(Nc2ccc([N+](=O)[O-])cc2)n1 | 69% (active)
50 | COc1ccc(C)cc1NC(=O)COc1cccc2ccccc12 | 21%

Row | SMILES | inhibition
51 | Cc1cc(C)c(OCCCCN2CCC(C)CC2)c(C)c1 | 10%
52 | Cc1cc(C)nc(/N=C(/N)Nc2ccc(C(=O)O)cc2)n1 | 3%
53 | O=C(Nc1ccc(Cl)c(-c2nc3ccccc3o2)c1)c1cccc(Br)c1 | 1%
54 | S=C(Nc1ccc2nccnc2c1)Nc1cccc2ccccc12 | 27%
55 | Cc1ccc(N2C(=O)C3C4C=CC(O4)C3C2=O)c(C)c1 (stereo not drawn) | 5%
56 | Cc1ccc(N2NC(=O)/C(=C/c3cc(I)cc(I)c3O)C2=O)cc1 | 0%
57 | CCOC(=O)c1c(C)[nH]c(/C=C(/C#N)C(N)=NCc2ccccc2)c1O | 11%
58 | CC(=O)N/C(=C\c1ccccc1)C(=O)NCC(=O)O | 6%
59 | Cc1ccc(C)n1-c1ccc(Cl)cc1C(=O)O | 16%
60 | Cc1ccc(-c2ccc(C=C3C(=O)NC(=O)NC3=O)o2)c([N+](=O)[O-])c1 | 14%
61 | Cc1ccc(/C=N/NC(=O)c2ccc(F)cc2)s1 | 7%
62 | O=C(Nc1ccc(-c2nc3ccccc3o2)cc1)c1ccc2ccccc2c1 | 43%
63 | CCOc1ccccc1NC(=O)CCN1C(=O)/C(=C/c2ccc(C)cc2)SC1=S | 56% (active)
64 | O=C(CCCN1C(=O)c2cccc3cccc(c23)C1=O)N1CCCCC1 | 29%
65 | O=C(O)C1Nc2c(cccc2[N+](=O)[O-])C2C=CCC12 (stereo not drawn) | 17%
66 | CCc1ccc(N2C(=O)/C(=C/c3ccc(-c4ccc(F)cc4)o3)C(=O)NC2=S)cc1 | 26%
67 | Cc1ccc(-c2nc3ccccc3s2)cc1NC(=O)c1cc(I)ccc1Cl | 15%
68 | Cc1cc(C)c2oc(-c3ccc(C)c(NC(=O)c4cccs4)c3)nc2c1 | 15%
69 | Cn1c(-c2nc3ccccc3n2C)nc2ccccc21 | 13%
70 | COC(=O)C1=C(C)NC2=C(C(=O)CC(c3ccccc3)C2)C1c1cc(Br)c(O)c(OC)c1 (stereo not drawn) | 15%
71 | Cc1ccc(OC(=O)Cn2c(=O)sc3cccc(Cl)c32)cc1C | 12%
72 | COc1ccc(OC)c(NC(=O)CN(CCc2ccccc2)S(=O)(=O)c2ccccc2)c1 | 15%
73 | COc1ccc(C2C3=C(CC(C)(C)CC3=O)Nc3ccccc3N2C(=O)CC(C)C)cc1 (stereo not drawn) | 3%
74 | COc1cc(NC(=S)NC(=O)c2cccc(F)c2)ccc1NC(=O)c1cc2ccccc2o1 | 58% (active)
75 | NC(=O)C1CCN(C2CC(=O)N(c3ccc(Cl)cc3)C2=O)CC1 (stereo not drawn) | 12%

Row | SMILES | inhibition
76 | Cc1ccc(C(=O)c2cccc(C(=O)c3ccc(C)cc3)c2)cc1 | 7%
77 | O=C(/C=C/c1ccc(F)cc1)Nc1cccc2cccnc12 | 7%
78 | CC(=O)Oc1ccc2c(=O)c(-c3nc4ccccc4[nH]3)c(C)oc2c1 | 3%
79 | O=S(=O)(NC1CCCCCCC1)c1ccc(F)cc1 | 7%
80 | Cc1ccc(C2=C/C(=C\c3cc([N+](=O)[O-])ccc3Cl)C(=O)O2)cc1 | 43%
81 | COc1ccc(C(NC(=O)c2ccco2)c2ccc(OC)c(OC)c2)cc1 (stereo not drawn) | 23%
82 | O=S(=O)(Nc1cccc(Br)c1)c1ccc2ccccc2c1 | 50% (active)
83 | Cc1ccc(-c2ccccc2)n1-c1ccc(O)c(C(=O)O)c1 | 6%
84 | O=C1CC(SC(=NCc2ccc3c(c2)OCO3)Nc2ccccc2)C(=O)N1 (stereo not drawn) | 0%
85 | Cc1ccc2nc(-c3ccc(NC(=S)NC(=O)c4ccccc4F)cc3)sc2c1 | 52% (active)
86 | COc1ccc(C(=O)NC(=S)Nc2ccc3nn(-c4ccc(F)cc4)nc3c2)cc1[N+](=O)[O-] | 38%
87 | COc1cc(S(=O)(=O)Oc2ccc(OCc3ccccc3)cc2)ccc1Cl | 5%
88 | O=C(/C(=C\c1ccc([N+](=O)[O-])cc1)n1cncn1)c1ccc(Cl)cc1Cl | 16%
89 | COc1ccc(N2C(=O)/C(=C/c3ccc(-c4ccc([N+](=O)[O-])cc4Cl)o3)SC2=S)cc1 | 18%
90 | COc1ccc(OC)c(N(CC(=O)N/N=C/c2cc(Br)ccc2OC)S(=O)(=O)c2ccccc2)c1 | 2%
91 | O=C(c1ccc(Cl)cc1)c1ccc(N2CCOCC2)c([N+](=O)[O-])c1 | 16%
92 | CCC(=O)Nc1cc(-c2nc3cc(Cl)ccc3o2)ccc1C | 0%
93 | COc1cc(C(=O)N/C(=C/c2ccc(Br)cc2)C(=O)NC(C)C(=O)O)cc(OC)c1OC (stereo not drawn) | 3%
94 | COc1cccc2cc(C(C)=O)c(=O)oc12 | 3%
95 | CCOc1cc(/C=C2/C(=O)NN(c3ccc(I)cc3)C2=O)ccc1O | 11%
96 | COc1cc(/C=C2\SC(=S)N(Nc3ccccc3)C2=O)ccc1O | 37%
97 | Cc1ccc2oc(-c3ccc(NC(=O)c4ccc(C)c(C)c4)cc3)nc2c1 | 20%
98 | Cc1ccccc1N1C(=O)/C(=C/c2cccn2-c2ccc(Br)cc2)C(=O)NC1=S | 20%
